± gives the standard deviation.
Experiments:
[1] = test system: MILI (PIWIL2) piRISC loaded with piRNA #1 (26 nt); assay: pre-steady-state target cleavage rate (min^-1); guide: piRNA #1 5'p-UGAGGUAGUAGGUUGUAUAGUAUCCA; higher = faster piRNA-guided slicing of the target; settings: auxiliary factor: 500 nM mouse GTSF1
How it was run: (§1)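 With or without 500 nM GTSF1 partner protein, 1 nM active affinity-purified piRISC carrying one synthetic guide was mixed with 0.1 nM transcribed, DNA-blocked target RNA library in HEPES–potassium acetate buffer at 33 °C for 0–8 or 0–960 min. Uncleaved targets were sequenced and normalised to depth and to weakly complementary targets, three trials were pooled, and k3 was capped at 0.0001 min^-1. The pre-steady-state cleavage rate came from a burst-and-steady-state fit.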

[2] = test system: EfPiwi piRISC loaded with piRNA #1 (26 nt); assay: pre-steady-state target cleavage rate (min^-1); auxiliary factor: 500 nM Ephydatia muelleri Gtsf1; guide: piRNA #1 5'p-UGAGGUAGUAGGUUGUAUAGUAUCCA; MIWI and MILI are mouse PIWI proteins and EfPiwi is from a freshwater sponge; tags in brackets are library labels; higher = faster piRNA-guided slicing of the target
How it was run: as §1

Row | Sequence | pre-steady-state target cleavage rate [1] | pre-steady-state target cleavage rate [2]
1 | GGAGACCUAUGAAGUACAACCUACUACCUCA | 0.00594 ± 0.0028 | 0.00479 ± 0.0035
2 | GGAGACCAUACUAUACAACCUACUACCGUCA | 0.141 ± 0.023 | 0.00677 ± 0.0025
3 | GGAGACCUAUCUAUACAACCUACUACCUCCA | 0.0927 ± 0.0097 | 0.0208 ± 0.0083
4 | GGAGAGGAUACUAUACAACCAUACUACCUCA | 0.00709 ± 0.0019 | 0.00323 ± 0.0026
5 | GGAGUGGAUACUAUACAGCCUACUACCUCA | 0.147 ± 0.0093 | 0.216 ± 0.073
6 | GGAGACGAUACUAUACAACCACUACCUCA | 0.00914 ± 0.0038 | 0.00795 ± 0.0036
7 | GGAGUGGAUACUAUACAACCUAUUACCUCA | 0.158 ± 0.014 | 0.0922 ± 0.034
8 | GGAGUGGAUACUAUAGAACCUUCUACCUCA | 0.00415 ± 0.0015 | 0.00334 ± 0.0018
9 | GGAGACCAUAACUAUACAACCUACUACCUCA | 0.135 ± 0.0094 | 0.138 ± 0.043
10 | GGAGACGAUACUAUACAACCUACUACGACA | 0.131 ± 0.022 | 0.0045 ± 0.0019
11 | GGAGAGGAUACUAUACAAGCUACUACCACA | 0.243 ± 0.019 | 0.00317 ± 0.0019
12 | GGAGACGAUACUAUACAUCGUACUACCUCA | 0.0496 ± 0.0064 | 0.00254 ± 0.0012
13 | GGAGAGGAUACUAUACAACCCUACUACCUCA | 0.0028 ± 0.0028 | 0.00598 ± 0.0032
14 | GGAGACGAUACUAUACAACCUACUACGCUCA | 0.19 ± 0.02 | 0.00415 ± 0.0014
15 | GGAGUGGAUACUAUACAACCUACUACACUCA | 0.128 ± 0.018 | 0.00464 ± 0.0021
16 | GGAGACCUAACUAUACAACCUACUGCCUCA | 0.102 ± 0.024 | 0.0364 ± 0.015
17 | GGAGUGGAUAGCUAUACAACCUACUACCUCA | 0.0528 ± 0.0074 | 0.00584 ± 0.0033
18 | GGAGACCAUACUAUACAACCUAUUACCUCA | 0.234 ± 0.019 | 0.0186 ± 0.0067
19 | GGAGAGGAUACUAUACAACCUACAUCCUCA | 0.00373 ± 0.0031 | 0.00358 ± 0.0016
20 | GGAGACCUAUCUAUACAACCUACUAUCUCA | 0.0794 ± 0.013 | 0.00591 ± 0.004

Row | Sequence | pre-steady-state target cleavage rate [1] | pre-steady-state target cleavage rate [2]
21 | GGAGACGAUACUUUACAACCUACUACCUGA | 0.117 ± 0.021 | 0.00356 ± 0.0024
22 | GGAGACCUAACGAUACAACCUACUACCUCA | 0.257 ± 0.053 | 0.0136 ± 0.0071
23 | GGAGACGAUACUAUUCAACCUAGUACCUCA | 0.0492 ± 0.01 | 0.0035 ± 0.0018
24 | GGAGACGAUAGAUUACAACCUACUACCUCA | 0.0557 ± 0.011 | 0.00662 ± 0.0047
25 | GGAGUGGAUACUAUACAACAUACUACCUCA | 0.0845 ± 0.0098 | 0.00987 ± 0.0037
26 | GGAGUGGAUACUAUACAUCCUACUACCUGA | 0.0983 ± 0.018 | 0.00497 ± 0.0018
27 | GGAGACCUAUCUAUACUACCUACUACCUCA | 0.0815 ± 0.01 | 0.00437 ± 0.0031
28 | GGAGAGCAUACUAUACAACCUACUUCCUCA | 0.0809 ± 0.025 | 0.00292 ± 0.0021
29 | GGAGACCUAUCUUUUCAACCUACUACCUCA | 0.0272 ± 0.0082 | 0.00766 ± 0.0047
30 | GGAGACCAUACUAUACAACCAUACUACCUCA | 0.0045 ± 0.0036 | 0.00431 ± 0.003
31 | GGAGACCAUACUAUACAACCUACUACCCA | 0.0934 ± 0.019 | 0.00453 ± 0.0028
32 | GGAGUGGAUACUAUACAUCCUACUACCUCA | 0.267 ± 0.014 | 0.124 ± 0.044
33 | GGAGACCUUUCUAUACAUCCUACUACCUCA | 0.158 ± 0.013 | 0.00708 ± 0.0041
34 | GGAGACCAACUAUACAACCUACUACCUCA | 0.224 ± 0.021 | 0.00596 ± 0.0037
35 | GGAGACCUAUCUAUACAAGCUACUACGUCA | 0.112 ± 0.012 | 0.00274 ± 0.0026
36 | GGAGAGGUUACUAUACAACCAACUACCUCA | 0.00725 ± 0.0016 | 0.00401 ± 0.002
37 | GGAGAGCAUUCUAUACAACCUACUACCUCA | 0.156 ± 0.013 | 0.0192 ± 0.01
38 | GGAGACCUAUGAAUACAACCUACUACCUCG [g2:g18:cont:t1G] | 0.0085 ± 0.002 | 0.00485 ± 0.004
39 | GGAGAGGAUUCUAUACAACCAACUACCUCA | 0.00507 ± 0.0028 | 0.00361 ± 0.0027
40 | GGAGACGAUACUAUACUACCUACUACGUCA | 0.138 ± 0.019 | 0.00262 ± 0.0017

Row | Sequence | pre-steady-state target cleavage rate [1] | pre-steady-state target cleavage rate [2]
41 | GGAGACCUUACUAUACAACCUACUACUUCA | 0.116 ± 0.016 | 0.0046 ± 0.003
42 | GGAGUGGAUACUAUACAACCUACUUCCUCA | 0.00401 ± 0.0017 | 0.00544 ± 0.0029
43 | GGAGUGGAUAACUAUACAACCUACUACCUCA | 0.0667 ± 0.0071 | 0.0101 ± 0.0044
44 | GGAGACCAUACUAUACAACCUACACCUCA | 0.00885 ± 0.0037 | 0.00776 ± 0.0044
45 | GGAGACCUAAAUAUACAACCUACUACCUCA | 0.0318 ± 0.0077 | 0.0102 ± 0.0046
46 | GGAGACCAUACUAUACAACCUACUACUUCA | 0.189 ± 0.019 | 0.00607 ± 0.0024
47 | GGAGUGGAUACUAUUCAACCUACUACGUCA | 0.0439 ± 0.0069 | 0.00281 ± 0.0015
48 | GGAGAGGUUACUAUUCAACCUACUACCUCA | 0.164 ± 0.0098 | 0.00359 ± 0.0029
49 | GGAGAGGAUACUAUUCAACCUACUACCUGA | 0.0595 ± 0.0098 | 0.00319 ± 0.0018
50 | GGAGACCAUUCUAAACAACCUACUACCUCA | 0.0936 ± 0.012 | 0.00894 ± 0.0049
51 | GGAGACGAAACUAAACAACCUACUACCUCA | 0.145 ± 0.022 | 0.00324 ± 0.0032
52 | GGAGACGAUAGUUUACAACCUACUACCUCA | 0.129 ± 0.01 | 0.0165 ± 0.0088
53 | GGAGAGGAUACUAAACAACCUUCUACCUCA | 0.0108 ± 0.0026 | 0.00394 ± 0.0023
54 | GGAGUGGAUACUAUACAAACUACUACCUCA | 0.195 ± 0.015 | 0.0127 ± 0.0051
55 | GGAGACGAUACUAUUCAACCUACUACCUCA | 0.202 ± 0.013 | 0.00923 ± 0.0038
56 | GGAGACGAUACAAUACAACCUACUACCUCA | 0.158 ± 0.012 | 0.0117 ± 0.0044
57 | GGAGAGCAUACUAUACAACCUUCUACCUCA | 0.0105 ± 0.0032 | 0.00445 ± 0.0027
58 | GGAGACGAUACUAACAACCUACUACCUCA | 0.173 ± 0.012 | 0.00704 ± 0.0045
59 | GGAGUGGAUACUAUACUACCUACUACCACA | 0.143 ± 0.013 | 0.0024 ± 0.0017
60 | GGAGAGCAUACUAUUCAACCUACUACCUCA | 0.217 ± 0.017 | 0.00555 ± 0.0041
